Data reported in PubChem BioAssay.
Active and inactive are the calls of the source.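 Rule for the calls, unless noted: active = inhibition at or above 50% at 10 µM; inactive = inhibition below 50%.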

How the values were obtained:
[1] = inhibitors of TNFa-induced NFkB p65 translocation, primary screen, imaging, HUVEC, MLSMR starter and 10KST1 sets (AID 438;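 active = inhibition above 20% together with a positive visual image hit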;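 note: compound added about 3h40 before a 20 min TNFalpha stimulation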;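 for inhibition: signal is the nuclear over cytoplasmic p65 intensity ratio per well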); conditions: HUVEC TNFa-induced p65 nuclear translocation; cell count: measured here: nuclei count (cytotoxicity indicator), at 2.08 µM; inhibition: at 2 µM, stronger effect = higher value, 0% TNFa-plus-vehicle, 100% no-TNFa wells
[2] = inhibitors of mutant huntingtin aggregation, primary screen, imaging, exon1htt(103Q)mCFP cells, high-content imaging (AID 483;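 active = visual image review flags a hit and inhibition of aggregation exceeds 20%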;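 note: compound exposure lasted 3 days before fixation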;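 for nuclei count: percent of the per-plate median nuclei count of sample wells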); conditions: exon1htt(103Q)mCFP cell line, aggregate imaging, at 2 µM; inhibition of aggregation: stronger effect = higher value; nuclei count: measured here: cell count, toxicity
[3] = inhibitors of E-selectin induction by TNFa, primary screen, imaging, HUVEC, immunofluorescence, MLSMR starter and 10KST1 sets (AID 487;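 active = visually confirmed hit in the image check and inhibition above 20%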;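 for inhibition: signal is fraction of cell area covered by stained E-selectin grains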;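 for nuclei count: 100% = median nuclei count of all wells on the same plate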); conditions: HUVEC TNFalpha-induced E-selectin immunofluorescence imaging, at 2 µM; inhibition: stronger effect = higher value; nuclei count: measured here: cell number, toxicity
[4] = target: Voltage-gated potassium channel subunit beta-2 (Rattus norvegicus) (UniProt P62483); experiment: KvBeta enzyme negative modulators, primary screen, biochemical, NADPH fluorescence (AID 622;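 active = fluorescence slope higher than the sample average by over 3 SD, cut at about -0.22 in these data, passing the limit was not always enough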;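 note: slope of raw intensity against log time taken from 70 to 1610 s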); conditions: recombinant KvBeta, 4-cyanobenzaldehyde reduction, at 10 µM, stronger effect = higher value
Chain of Voltage-gated potassium channel subunit beta-2 (Rattus norvegicus) (P62483 whole entry, looked up): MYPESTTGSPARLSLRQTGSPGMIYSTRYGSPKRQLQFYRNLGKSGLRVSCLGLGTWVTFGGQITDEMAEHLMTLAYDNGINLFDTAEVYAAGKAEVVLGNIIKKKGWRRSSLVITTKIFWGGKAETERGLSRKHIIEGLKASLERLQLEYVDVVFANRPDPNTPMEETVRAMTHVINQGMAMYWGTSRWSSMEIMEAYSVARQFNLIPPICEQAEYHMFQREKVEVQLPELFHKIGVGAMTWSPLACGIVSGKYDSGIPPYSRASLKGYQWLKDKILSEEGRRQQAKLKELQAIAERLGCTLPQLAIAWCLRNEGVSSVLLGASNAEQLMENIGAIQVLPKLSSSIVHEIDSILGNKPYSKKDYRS

[5] = target: Voltage-gated potassium channel subunit beta-2 (Rattus norvegicus) (UniProt P62483); experiment: KvBeta positive modulators, primary screen, biochemical, NADPH fluorescence (AID 623;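 active = NADPH fluorescence slope more negative than the mean of all samples by about 3 SD, 99.7% confidence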;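 note: fluorescence intensity change per second fitted from 20 to 320 s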); conditions: Recombinant KvBeta, NADPH fluorescence decrease slope, 10 min; at 10 µM; stronger effect = lower value
[6] = target: Alpha-2C adrenergic receptor (Homo sapiens) (UniProt P18825); experiment: modulators of alpha2C/GIRK thallium flux, primary screen, cell-based, HEK293 alpha2C/GIRK1/2 (AID 624;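 active = fluorescence slope after compound addition differing from the mean of all screened samples at 99.7% confidence, in either direction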;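 note: slope of fluorescence ratio to pre-addition baseline per second over 15 to 24 s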); conditions: thallium flux BTC fluorescence, at 10 µM, actives lie on both sides
Chain of Alpha-2C adrenergic receptor (Homo sapiens) (P18825 whole entry, looked up): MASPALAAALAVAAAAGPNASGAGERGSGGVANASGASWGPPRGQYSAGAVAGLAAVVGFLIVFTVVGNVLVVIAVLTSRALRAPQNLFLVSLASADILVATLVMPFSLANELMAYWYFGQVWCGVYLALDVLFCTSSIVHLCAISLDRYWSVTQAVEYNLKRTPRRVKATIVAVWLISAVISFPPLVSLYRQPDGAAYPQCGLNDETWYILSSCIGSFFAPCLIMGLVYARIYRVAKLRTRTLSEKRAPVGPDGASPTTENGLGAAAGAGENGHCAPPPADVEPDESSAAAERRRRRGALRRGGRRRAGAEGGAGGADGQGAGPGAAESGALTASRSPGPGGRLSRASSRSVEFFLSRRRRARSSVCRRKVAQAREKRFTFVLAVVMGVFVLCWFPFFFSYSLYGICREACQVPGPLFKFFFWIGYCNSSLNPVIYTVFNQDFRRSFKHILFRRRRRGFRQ

[7] = inhibitors of Sendai virus-induced IRF3 signaling, primary screen, TLR/RLR signaling modifier project, cell-based, Sendai virus stimulus, luciferase, 10K MLSCN set (AID 602276); conditions: HEK293 RL24 IRF3 luciferase reporter, at 10 µM, stronger effect = higher value;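 note: firefly luciferase from ISG56 promoter only with Renilla not read in this screen; 0% = Sendai virus plus DMSO and 100% = medium plus DMSO without virus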
[8] = inhibitors of poly I:C-induced TLR3 signaling, primary screen, cell-based, poly I:C stimulus, luciferase, 10K MLSCN set (AID 602277;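 active = inhibition of the reporter signal at or above 50%; inactive = inhibition below 50%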); conditions: HEK293-TLR3 RL24 IRF3 luciferase reporter, at 10 µM, stronger effect = higher value

Compound | cell count [1] | inhibition [1] | inhibition of aggregation [2] | nuclei count [2] [%] | inhibition [3] | nuclei count [3] [%] | fluorescence slope [4] | NADPH fluorescence slope [5] | slope [6] | inhibition [7] | inhibition [8]
COC(=O)c1ccc2c(c1)C(=O)N(C1CCCCC1)C2=O | 338 | 2.1% (inactive) | -2.4% (inactive) | 107 | -9.6% (inactive) | 96.9 | -0.443 (inactive) | -3.4e-05 (inactive) | 0.00524 (inactive) | 14.7% (inactive) | 13.8% (inactive)
CN(C(=O)c1ccccn1)c1nnc(-c2cccnc2)s1 | 622 | -8.7% (inactive) | 11.2% (inactive) | 93.2 | -52.7% (inactive) | 106 | -0.489 (inactive) | -5.1e-05 (inactive) | 0.0044 (inactive) | 0.693% (inactive) | -16.2% (inactive)
COc1ccc(N2CCN(Cc3nc4c(c(=O)n(C)c(=O)n4C)n3Cc3ccccc3C)CC2)cc1 | 719 | -14% (inactive) | 5.8% (inactive) | 100 | -7.8% (inactive) | 129 | -0.428 (inactive) | -2.3e-05 (inactive) | 0.00487 (inactive) | 14.4% (inactive) | 39.9% (inactive)
CCOC(=O)N1CCN(c2c(NCC3CCN(Cc4cccc(C)c4)CC3)c(=O)c2=O)CC1 | 577 | -2.7% (inactive) | 25.8% (inactive) | 104 | -67.1% (inactive) | 129 | -0.507 (inactive) | -2.1e-05 (inactive) | 0.00653 (inactive) | 5.85% (inactive) | 23.9% (inactive)
O=C(NCC(=O)N1CCC(N2CCCCC2)CC1)C1CCCCC1 | 505 | -12% (inactive) | 19.9% (inactive) | 91.8 | 10.2% (inactive) | 91 | -0.481 (inactive) | -0.000128 (inactive) | 0.00598 (inactive) | -3.39% (inactive) | 1.58% (inactive)
COc1cccc(-c2nc(CS(=O)(=O)CC(=O)NCc3ccc(Cl)cc3)c(C)o2)c1 | 840 | -2.3% (inactive) | -4.4% (inactive) | 122 | -41.4% (inactive) | 118 | -0.554 (inactive) | 1.6e-06 (inactive) | 0.00669 (inactive) | -3.28% (inactive) | 18% (inactive)
CCN(CC(=O)Nc1ccc(S(N)(=O)=O)cc1)S(=O)(=O)c1cc(C)ccc1OC | 432 | -0.3% (inactive) | -6.5% (inactive) | 118 | -51.7% (inactive) | 132 | -0.425 (inactive) | -4.7e-05 (inactive) | 0.0034 (inactive) | -18.9% (inactive) | 19.6% (inactive)
CSC1=C(C#N)C(c2ccc(Cl)cc2)C2=C(CC(C)(C)CC2=O)N1 (stereo not drawn) | 391 | -3.3% (inactive) | 29.1% (inactive) | 81.5 | -5.3% (inactive) | 108 | -0.416 (inactive) | 5.8e-06 (inactive) | 0.00657 (inactive) | 1.71% (inactive) | 24.5% (inactive)
Cc1ccccc1-n1nnnc1SCC(=O)Nc1ccc(S(=O)(=O)N2CCCC2)cc1 | 675 | -5.5% (inactive) | 11% (inactive) | 96.4 | -1% (inactive) | 110 | -0.534 (inactive) | 1.4e-05 (inactive) | 0.00566 (inactive) | 23.8% (inactive) | 24.1% (inactive)
Cc1nnc(SCC(=O)N2CCN(S(=O)(=O)c3ccccc3)CC2)[nH]c1=O | 711 | 9.4% (inactive) | 7.1% (inactive) | 103 | -39.5% (inactive) | 127 | -0.509 (inactive) | -6e-05 (inactive) | 0.00552 (inactive) | 3.92% (inactive) | 13.4% (inactive)
O=C(NCC(c1cccnc1)N1CCN(c2ccc(F)cc2)CC1)c1ccc(F)cc1 (stereo not drawn) | 346 | 7.4% (inactive) | -9.9% (inactive) | 84 | -33.2% (inactive) | 96.5 | -0.596 (inactive) | -4.6e-05 (inactive) | 0.00545 (inactive) | 1.86% (inactive) | 6.23% (inactive)
Cc1cc(C(=O)OCCO)c(C#N)c(N)n1 | 299 | 8.5% (inactive) | 9.5% (inactive) | 106 | -31.1% (inactive) | 128 | -0.132 (active) | 1.2e-05 (inactive) | 0.00497 (inactive) | 16.3% (inactive) | 18.4% (inactive)
COC(=O)C1=C(C)NC(C)=C(C(=O)OC)C1C1CC=CCC1 (stereo not drawn) | 377 | 1.7% (inactive) | 24.3% (inactive) | 91.2 | 32.4% (inactive) | 93.7 | -0.456 (inactive) | 8.7e-05 (inactive) | 0.00547 (inactive) | 8.91% (inactive) | 22.8% (inactive)
O=C(OCn1nnc2ccccc2c1=O)c1cc2ccccc2o1 | 544 | -3.9% (inactive) | 19.5% (inactive) | 76.7 | -10.4% (inactive) | 90.4 | -0.447 (inactive) | -3.1e-05 (inactive) | 0.00552 (inactive) | -2.91% (inactive) | 27.7% (inactive)
COc1nc(NCCc2ccc(OC)c(OC)c2)nc(NC(C)(C)CO)n1 | 336 | -1.4% (inactive) | 13.7% (inactive) | 97.3 | -7% (inactive) | 108 | -0.496 (inactive) | -1.3e-06 (inactive) | 0.00642 (inactive) | 15.5% (inactive) | 11.8% (inactive)
CCOC(=O)Cn1c2c(c(=N)c3ccccc31)CCC2 | 565 | -7.1% (inactive) | -0.7% (inactive) | 106 | 2% (inactive) | 103 | -0.623 (inactive) | -3.1e-05 (inactive) | 0.00442 (inactive) | 16% (inactive) | 20.3% (inactive)
CC1CCCN(C(=O)CN2C(=O)c3ccccc3C2=O)C1 (stereo not drawn) | 432 | 4.9% (inactive) | 15.5% (inactive) | 136 | -27.3% (inactive) | 102 | -0.272 (inactive) | -3.7e-05 (inactive) | 0.00658 (inactive) | 14.5% (inactive) | 20.6% (inactive)
Cc1nnc(NCCc2ccccc2)n(N)c1=O | 806 | -5.5% (inactive) | -21.2% (inactive) | 106 | -35% (inactive) | 121 | -0.514 (inactive) | 4.9e-06 (inactive) | 0.00506 (inactive) | 2.54% (inactive) | 5.29% (inactive)
Cc1nc2ccccc2c(=O)n1CC(=O)N1CCOCC1 | 558 | -17.1% (inactive) | 11.6% (inactive) | 78.3 | 22.8% (inactive) | 89.9 | -0.503 (inactive) | -4.9e-05 (inactive) | 0.00461 (inactive) | 14.1% (inactive) | 13.2% (inactive)
CC(C)Cn1c(N)c(C(=O)NCc2cccs2)c2nc3ccccc3nc21 | 250 | -2.4% (inactive) | -3.1% (inactive) | 68.4 | -1.8% (inactive) | 97.2 | -0.474 (inactive) | 7.5e-06 (inactive) | 0.00389 (inactive) | 14.5% (inactive) | -0.686% (inactive)
CC(=O)Nc1nc(=S)ss1 | 568 | -7.2% (inactive) | 1.3% (inactive) | 60.9 | -28.4% (inactive) | 120 | -0.486 (inactive) | -2.6e-05 (inactive) | 0.00751 (inactive) | 10.3% (inactive) | 14.9% (inactive)
Cc1cc(-c2ccccc2)c(C#N)c(N)n1 | 331 | -6.4% (inactive) | -10.4% (inactive) | 94.7 | -11.3% (inactive) | 115 | -0.394 (inactive) | -6.4e-07 (inactive) | 0.00466 (inactive) | 18.7% (inactive) | 34.2% (inactive)
COc1ccc(CCn2c(-c3ccco3)nc3nc4ccccc4nc32)cc1 | 806 | -5.6% (inactive) | -7.3% (inactive) | 101 | -25.4% (inactive) | 115 | -0.445 (inactive) | -3.4e-05 (inactive) | 0.00679 (inactive) | 18.8% (inactive) | -6.71% (inactive)
O=C(Nc1ccccc1N1CCCCC1)c1ncoc1-c1ccc(F)cc1 | 426 | -1.8% (inactive) | -0.9% (inactive) | 87.1 | -180% (inactive) | 122 | -0.424 (inactive) | 4.4e-06 (inactive) | 0.00948 (inactive) | -3.24% (inactive) | -51.9% (inactive)
CCOc1ccccc1-c1nc(-c2ccc(C)nc2OC)no1 | 404 | 4.8% (inactive) | -2% (inactive) | 82.1 | 1.8% (inactive) | 96.3 | -0.552 (inactive) | 1.8e-05 (inactive) | 0.00778 (inactive) | -91.4% (inactive) | -227% (inactive)
O=C(Cn1nc(Cc2ccncc2)c2ccccc2c1=O)N1CCc2ccccc2C1 | 726 | -7.3% (inactive) | -6.8% (inactive) | 103 | -57.6% (inactive) | 122 | -0.527 (inactive) | -2.1e-05 (inactive) | 0.0064 (inactive) | -3.59% (inactive) | 15.5% (inactive)
O=C(O)C1C2CCC(O2)C1C(=O)NCCC1=CCCCC1 (stereo not drawn) | 465 | 10.4% (inactive) | -18.3% (inactive) | 105 | -112% (inactive) | 117 | -0.331 (inactive) | -5.8e-05 (inactive) | 0.0055 (inactive) | 1.86% (inactive) | 13.6% (inactive)
O=C(CSc1nnc(Cc2cccs2)n1Cc1ccco1)Nc1cccc(Cl)c1 | 677 | -3.5% (inactive) | -13.8% (inactive) | 108 | -30.1% (inactive) | 116 | -0.397 (inactive) | 1.1e-05 (inactive) | 0.0045 (inactive) | 13.6% (inactive) | 31.6% (inactive)
